Source: PubChem BioAssay (Tox21)
Inconclusive results are not listed. Entries that show only a call come without a potency. Active and inactive are the calls of the source. The call rests on the fitted dose curve; in most records, active means well fitted curve in the direction sought with a large enough effect in the repeat runs; inconclusive means weak or mixed curves; inactive means no such curve, though single readings can be large; an effect the other way counts as inactive or inconclusive.

Columns and labels:
[1] = molecular target: Voltage-gated inwardly rectifying potassium channel KCNH2 (Homo sapiens) (UniProt Q12809); assay: Human Ether-a-go-go-Related Gene (hERG) channel small molecule antagonists: fluorescence cell-based qHTS assay (AID 1671200);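 further: hERG-expressing U2OS cells given a thallium stimulus after FluxOR II dye loading; series mostly up to about 77 µM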
Voltage-gated inwardly rectifying potassium channel KCNH2 (Homo sapiens), sequence (Q12809 whole entry, looked up): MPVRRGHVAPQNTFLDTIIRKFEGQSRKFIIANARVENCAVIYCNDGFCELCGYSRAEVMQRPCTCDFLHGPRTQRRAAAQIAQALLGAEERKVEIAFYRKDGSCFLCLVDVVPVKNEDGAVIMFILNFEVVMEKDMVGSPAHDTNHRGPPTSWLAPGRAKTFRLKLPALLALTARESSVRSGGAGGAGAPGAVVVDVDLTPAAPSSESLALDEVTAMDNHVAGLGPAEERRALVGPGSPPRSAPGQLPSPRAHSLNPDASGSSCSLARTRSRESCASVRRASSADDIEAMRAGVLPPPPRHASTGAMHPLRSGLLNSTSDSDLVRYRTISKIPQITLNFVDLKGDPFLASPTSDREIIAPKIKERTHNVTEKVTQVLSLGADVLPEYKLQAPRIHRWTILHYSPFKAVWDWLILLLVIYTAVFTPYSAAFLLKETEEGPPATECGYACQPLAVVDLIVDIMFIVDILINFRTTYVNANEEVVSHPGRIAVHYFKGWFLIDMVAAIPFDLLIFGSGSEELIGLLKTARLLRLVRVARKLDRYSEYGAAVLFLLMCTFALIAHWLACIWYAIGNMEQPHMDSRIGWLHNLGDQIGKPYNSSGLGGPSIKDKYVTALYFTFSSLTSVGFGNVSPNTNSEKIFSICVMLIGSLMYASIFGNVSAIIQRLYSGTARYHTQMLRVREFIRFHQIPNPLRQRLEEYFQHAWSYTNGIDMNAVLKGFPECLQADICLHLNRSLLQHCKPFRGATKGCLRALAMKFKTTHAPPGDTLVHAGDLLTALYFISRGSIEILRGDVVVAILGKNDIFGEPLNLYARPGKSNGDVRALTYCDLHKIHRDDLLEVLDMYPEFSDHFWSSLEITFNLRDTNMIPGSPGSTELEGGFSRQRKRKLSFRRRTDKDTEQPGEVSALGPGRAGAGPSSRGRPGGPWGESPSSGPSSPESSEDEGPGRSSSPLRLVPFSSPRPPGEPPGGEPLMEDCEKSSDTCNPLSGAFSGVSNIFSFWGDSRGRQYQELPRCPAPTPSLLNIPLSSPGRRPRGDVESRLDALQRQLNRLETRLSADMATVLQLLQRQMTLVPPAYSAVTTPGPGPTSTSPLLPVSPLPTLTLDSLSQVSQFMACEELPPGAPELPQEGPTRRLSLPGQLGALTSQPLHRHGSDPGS
Summary of the method: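 Quantitative HTS in hERG-U2OS cells: thallium entry through the channel reports activity, read as continuous 480/540 nm fluorescence over 2 min after stimulus addition.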

[2] = molecular target: Cytochrome P450 3A4 (Homo sapiens) (UniProt P08684); assay: Cytochrome P450 Family 3 Subfamily A Member 4 (CYP3A4) small molecule antagonists: luciferase reporter qHTS assay (AID 1671201); further: potency means the concentration at half of the fitted maximal effect
Cytochrome P450 3A4 (Homo sapiens), sequence (P08684 whole entry, looked up): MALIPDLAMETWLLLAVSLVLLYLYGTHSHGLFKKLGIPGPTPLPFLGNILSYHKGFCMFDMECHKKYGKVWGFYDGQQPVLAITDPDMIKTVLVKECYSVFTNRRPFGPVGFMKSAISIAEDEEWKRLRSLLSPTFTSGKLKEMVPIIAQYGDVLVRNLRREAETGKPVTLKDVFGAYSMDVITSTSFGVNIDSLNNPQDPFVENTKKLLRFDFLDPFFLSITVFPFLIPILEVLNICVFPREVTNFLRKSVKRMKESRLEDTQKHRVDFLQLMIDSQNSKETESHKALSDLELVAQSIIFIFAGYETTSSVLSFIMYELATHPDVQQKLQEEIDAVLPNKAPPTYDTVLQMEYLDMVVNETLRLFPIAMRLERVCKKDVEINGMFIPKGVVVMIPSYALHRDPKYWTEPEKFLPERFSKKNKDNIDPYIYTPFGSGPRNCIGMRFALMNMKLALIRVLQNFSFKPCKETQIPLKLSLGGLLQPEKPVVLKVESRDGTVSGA
Summary of the method: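 Inhibition of CYP3A4 is measured as loss of light: the enzyme converts a proluciferin substrate to luciferin, detected luminescently. Reaction ran 1 h at room temperature with NADPH regeneration after a 10 min compound preincubation.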

[3] = molecular target: Cytochrome P450 1A2 (Homo sapiens) (UniProt P05177); assay: Cytochrome P450 Family 1 Subfamily A Member 2 (CYP1A2) small molecule antagonists: luciferase reporter qHTS assay (AID 1671199); further: potency means the concentration at half of the fitted maximal effect
Cytochrome P450 1A2 (Homo sapiens), sequence (P05177 whole entry, looked up): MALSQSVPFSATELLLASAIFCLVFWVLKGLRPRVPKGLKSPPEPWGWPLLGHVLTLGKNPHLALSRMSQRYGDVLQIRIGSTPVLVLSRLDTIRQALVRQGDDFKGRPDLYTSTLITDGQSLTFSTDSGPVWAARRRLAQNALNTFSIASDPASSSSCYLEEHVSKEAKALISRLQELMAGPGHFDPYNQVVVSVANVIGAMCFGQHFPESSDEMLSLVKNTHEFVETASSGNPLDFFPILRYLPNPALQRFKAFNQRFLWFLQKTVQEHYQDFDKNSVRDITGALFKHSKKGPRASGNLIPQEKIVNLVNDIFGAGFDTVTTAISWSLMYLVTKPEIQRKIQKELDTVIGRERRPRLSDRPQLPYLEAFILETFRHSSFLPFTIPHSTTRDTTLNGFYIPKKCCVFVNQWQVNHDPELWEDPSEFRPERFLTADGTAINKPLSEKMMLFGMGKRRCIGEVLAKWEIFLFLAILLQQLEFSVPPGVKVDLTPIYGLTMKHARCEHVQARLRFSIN
Summary of the method: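 Quantitative high-throughput format using the P450-Glo CYP1A2 system. Reaction initiated by NADPH regeneration solution, 1 h at room temperature, then stopped with detection reagent; luminescence measured 20 min later.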
Further: nearly all actives have a fitted effect of over 50% in size.

SMILES	Potency [1]	Potency [2]	Potency [3]
CCC(C(=O)O)c1ccc(N2Cc3ccccc3C2=O)cc1 (centres undefined)	inactive	inactive	
CC(C)Cc1nccs1	inactive	inactive	
O=c1[nH]nc(-c2ccc([N+](=O)[O-])o2)o1	inactive	inactive	
CCCCCCC/C=C/C=O	inactive	inactive	
CC(=O)S[C@H](C(=O)N[C@H]1Cc2ccccc2[C@H]2CCC[C@@H](C(=O)O)N2C1=O)C(C)C	inactive	inactive	
CCc1c(C)[nH]c2c1C(=O)C(CN1CCOCC1)CC2 (centres undefined)	inactive		
CS(C)=O	inactive		
O=Cc1ccc([N+](=O)[O-])cc1	inactive		
CC1(COc2ccc(CC3SC(=O)NC3=O)cc2)CCCCC1 (centres undefined)	inactive	inactive	
C(/C=C/C=C/Nc1ccccc1)=Nc1ccccc1	inactive		
O=C(O)c1cccnc1Nc1cccc(C(F)(F)F)c1	inactive	inactive	
C[C@]12CCC(=O)C=C1[C@@H]1C[C@@H]1[C@H]1[C@@H]3[C@@H]4C[C@@H]4[C@@]4(CCC(=O)O4)[C@@]3(C)CC[C@@H]12	inactive	inactive	inactive
C=C[Si](OCC)(OCC)OCC	inactive		
CCCc1ccc(OC)cc1	inactive		
Cc1c(Nc2ncccc2C(=O)O)cccc1C(F)(F)F	inactive	inactive	
Cc1cc(N)n(-c2ccccc2)n1	inactive	inactive	39.9 µM (active)
CC(C)CCCCCCCOC(=O)c1ccc(C(=O)OCCCCCCCC(C)C)c(C(=O)OCCCCCCCC(C)C)c1	inactive		
Nc1ccccc1Nc1ccccc1	inactive	31.8 µM (active)	7.12 µM (active)
CCOc1cc(OCC)c(C(C)=O)cc1OCC	inactive		
CCC[Si](OC)(OC)OC	inactive		
